Measured values as given in PMC5540273 (PLoS ONE, 2017).

Columns and labels:
Settings in all cases: concentration: 1 μM, replicates: in singlicate; n = 1
[1] = tested on: MAST1
[2] = tested on: T1, MEK1
T1 construct: gene MAP2K1

[3] = tested on: T2, MEK2
T2 construct: gene MAP2K2

[4] = tested on: T3, MEK3
T3 construct: gene MAP2K3

[5] = tested on: T4, MEK4
T4 construct: gene MAP2K4

[6] = tested on: T5, MEK5
T5 construct: gene MAP2K5

[7] = tested on: T6, MEK6
T6 construct: gene MAP2K6

[8] = tested on: MELK
[9] = tested on: MERTK
[10] = tested on: MET
[11] = tested on: T7, MINK
T7 construct: gene MINK1

[12] = tested on: MKK7
[13] = tested on: MKNK1
[14] = tested on: MKNK2
[15] = tested on: T8, MLCK
T8 construct: gene MYLK3

[16] = tested on: T9, MLK1
T9 construct: gene MAP3K9

[17] = tested on: MLK2
[18] = tested on: MLK3
[19] = tested on: MRCKA
[20] = tested on: T10, MRCKB
T10 construct: gene CDC42BPB
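Further: KINOMEscan kinase panel screen.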

## COc1cccc(C2=C(Nc3cc(Cl)c(O)c(Cl)c3)C(=O)NC2=O)c1 [SB-390767]
[1]
  %Inh: 1%
[2]
  %Inh: 0%
[3]
  %Inh: 0%
[4]
  %Inh: 0%
[5]
  %Inh: 0%
[6]
  %Inh: 17%
[7]
  %Inh: 0%
[8]
  %Inh: 17%
[9]
  %Inh: 0%
[10]
  %Inh: 0%
[11]
  %Inh: 0%
[12]
  %Inh: 26%
[13]
  %Inh: 6%
[14]
  %Inh: 26%
[15]
  %Inh: 0%
[16]
  %Inh: 0%
[17]
  %Inh: 4%
[18]
  %Inh: 0%
[19]
  %Inh: 0%
[20]
  %Inh: 3%

## O=C(Nc1n[nH]c2nc(-c3ccco3)c(Br)cc12)C1CCN(Cc2ccccc2)C1.O=C(O)[C@H](O)[C@@H](O)C(=O)O (stereo not shown) [SB-742034]
[1]
  %Inh: 13%
[2]
  %Inh: 1%
[3]
  %Inh: 25%
[4]
  %Inh: 21%
[5]
  %Inh: 20%
[6]
  %Inh: 32%
[7]
  %Inh: 16%
[8]
  %Inh: 2%
[9]
  %Inh: 0%
[10]
  %Inh: 0%
[11]
  %Inh: 15%
[12]
  %Inh: 0%
[13]
  %Inh: 0%
[14]
  %Inh: 27%
[15]
  %Inh: 25%
[16]
  %Inh: 8%
[17]
  %Inh: 20%
[18]
  %Inh: 9%
[19]
  %Inh: 0%
[20]
  %Inh: 0%

## CS(=O)(=O)CCNCc1nc(-c2ccc3ncnc(Nc4ccc5c(cnn5Cc5ccccc5)c4)c3c2)cs1.Cl.Cl [GW569716]
[1]
  %Inh: 32%
[2]
  %Inh: 0%
[3]
  %Inh: 0%
[4]
  %Inh: 0%
[5]
  %Inh: 0%
[6]
  %Inh: 99.6%
[7]
  %Inh: 0%
[8]
  %Inh: 0%
[9]
  %Inh: 0%
[10]
  %Inh: 0%
[11]
  %Inh: 1%
[12]
  %Inh: 0%
[13]
  %Inh: 0%
[14]
  %Inh: 23%
[15]
  %Inh: 0%
[16]
  %Inh: 1%
[17]
  %Inh: 0%
[18]
  %Inh: 0%
[19]
  %Inh: 17%
[20]
  %Inh: 18%

## COc1ccc(Nc2nccc(N3CCC(NC(=O)c4cc5ccccc5s4)C3)n2)cc1 (stereo not shown) [GSK1379738]
[1]
  %Inh: 0%
[2]
  %Inh: 0%
[3]
  %Inh: 0%
[4]
  %Inh: 0%
[5]
  %Inh: 23%
[6]
  %Inh: 10%
[7]
  %Inh: 0%
[8]
  %Inh: 0%
[9]
  %Inh: 0%
[10]
  %Inh: 0%
[11]
  %Inh: 0%
[12]
  %Inh: 26%
[13]
  %Inh: 22%
[14]
  %Inh: 11%
[15]
  %Inh: 0%
[16]
  %Inh: 0%
[17]
  %Inh: 0%
[18]
  %Inh: 0%
[19]
  %Inh: 12%
[20]
  %Inh: 0%

## O=c1cc(N2CCOCC2)nc2n(Cc3ccccc3F)ccn12 [GSK2297428]
[1]
  %Inh: 0%
[2]
  %Inh: 0%
[3]
  %Inh: 0%
[4]
  %Inh: 0%
[5]
  %Inh: 0%
[6]
  %Inh: 0%
[7]
  %Inh: 0%
[8]
  %Inh: 0%
[9]
  %Inh: 42%
[10]
  %Inh: 0%
[11]
  %Inh: 8%
[12]
  %Inh: 0%
[13]
  %Inh: 0%
[14]
  %Inh: 0%
[15]
  %Inh: 0%
[16]
  %Inh: 0%
[17]
  %Inh: 0%
[18]
  %Inh: 38%
[19]
  %Inh: 4%
[20]
  %Inh: 0%

## COC(=O)C(Cc1ccccc1)NC(=O)NC1CCN(c2ccnc(Nc3ccc(F)cc3)n2)C1 (stereo not shown) [GSK1379714]
[1]
  %Inh: 42%
[2]
  %Inh: 35%
[3]
  %Inh: 0%
[4]
  %Inh: 31%
[5]
  %Inh: 0%
[6]
  %Inh: 54%
[7]
  %Inh: 4%
[8]
  %Inh: 40%
[9]
  %Inh: 0%
[10]
  %Inh: 0%
[11]
  %Inh: 2%
[12]
  %Inh: 0%
[13]
  %Inh: 0%
[14]
  %Inh: 0%
[15]
  %Inh: 5%
[16]
  %Inh: 0%
[17]
  %Inh: 0%
[18]
  %Inh: 15%
[19]
  %Inh: 22%
[20]
  %Inh: 0%

## Cn1cncc1-c1cc2c(Nc3ccc(OCc4ccccc4)cc3)ncnc2cn1 [GW281179]
[1]
  %Inh: 0%
[2]
  %Inh: 11%
[3]
  %Inh: 5%
[4]
  %Inh: 0%
[5]
  %Inh: 24%
[6]
  %Inh: 99.2%
[7]
  %Inh: 0%
[8]
  %Inh: 0%
[9]
  %Inh: 0%
[10]
  %Inh: 0%
[11]
  %Inh: 0%
[12]
  %Inh: 11%
[13]
  %Inh: 0%
[14]
  %Inh: 47%
[15]
  %Inh: 0%
[16]
  %Inh: 0%
[17]
  %Inh: 0%
[18]
  %Inh: 15%
[19]
  %Inh: 21%
[20]
  %Inh: 0%

## Cc1ccc(NC(=O)c2ccc(Cl)cc2)cc1-c1ccc(C(=O)Nc2ccncc2)cc1 [GSK1398467]
[1]
  %Inh: 0%
[2]
  %Inh: 0%
[3]
  %Inh: 0%
[4]
  %Inh: 0%
[5]
  %Inh: 3%
[6]
  %Inh: 0%
[7]
  %Inh: 0%
[8]
  %Inh: 0%
[9]
  %Inh: 18%
[10]
  %Inh: 0%
[11]
  %Inh: 0%
[12]
  %Inh: 0%
[13]
  %Inh: 0%
[14]
  %Inh: 12%
[15]
  %Inh: 0%
[16]
  %Inh: 0%
[17]
  %Inh: 9%
[18]
  %Inh: 15%
[19]
  %Inh: 9%
[20]
  %Inh: 3%

## COC(=O)C(NC(=O)NC1CCN(c2ccnc(Nc3ccc(F)cc3)n2)C1)c1ccccc1 (stereo not shown) [GSK1379712]
[1]
  %Inh: 0%
[2]
  %Inh: 19%
[3]
  %Inh: 0%
[4]
  %Inh: 0%
[5]
  %Inh: 16%
[6]
  %Inh: 86%
[7]
  %Inh: 0%
[8]
  %Inh: 20%
[9]
  %Inh: 0%
[10]
  %Inh: 0%
[11]
  %Inh: 7%
[12]
  %Inh: 32%
[13]
  %Inh: 24%
[14]
  %Inh: 6%
[15]
  %Inh: 5%
[16]
  %Inh: 0%
[17]
  %Inh: 0%
[18]
  %Inh: 6%
[19]
  %Inh: 10%
[20]
  %Inh: 0%

## Cc1ccc(-c2nc(Nc3ccncc3)c3ccccc3n2)s1 [GSK189015]
[1]
  %Inh: 0%
[2]
  %Inh: 11%
[3]
  %Inh: 1%
[4]
  %Inh: 0%
[5]
  %Inh: 11%
[6]
  %Inh: 17%
[7]
  %Inh: 0%
[8]
  %Inh: 0%
[9]
  %Inh: 11%
[10]
  %Inh: 10%
[11]
  %Inh: 2%
[12]
  %Inh: 0%
[13]
  %Inh: 5%
[14]
  %Inh: 17%
[15]
  %Inh: 14%
[16]
  %Inh: 6%
[17]
  %Inh: 49%
[18]
  %Inh: 5%
[19]
  %Inh: 24%
[20]
  %Inh: 21%

## Cc1ccc(NC(=O)Nc2ccccc2F)cc1-c1ccc(C(=O)Nc2ccncc2)cc1 [GSK1398477]
[1]
  %Inh: 0%
[2]
  %Inh: 0%
[3]
  %Inh: 0%
[4]
  %Inh: 0%
[5]
  %Inh: 26%
[6]
  %Inh: 37%
[7]
  %Inh: 0%
[8]
  %Inh: 14%
[9]
  %Inh: 31%
[10]
  %Inh: 0%
[11]
  %Inh: 0%
[12]
  %Inh: 0%
[13]
  %Inh: 4%
[14]
  %Inh: 0%
[15]
  %Inh: 11%
[16]
  %Inh: 4%
[17]
  %Inh: 17%
[18]
  %Inh: 33%
[19]
  %Inh: 17%
[20]
  %Inh: 30%
